# According to PubChem BioAssay (NCATS):
# Where “and” joins values, the source holds several entries; their conditions need not be identical. Equal values may be shown once. Results filed as inconclusive are left out. A call without a number means that no potency is given here. Calls of active or inactive are those of the source. Calls follow the shape of the dose curve; as a rule, active = well fitted curve in the direction sought with a large enough effect; inconclusive = small, poorly fitted or top-dose-only effect, or another doubt; inactive = no such curve, though single readings can be large; an effect the other way counts as inactive or inconclusive. Where a SMILES comes first, the peptide text is derived from it. [ ]: non-standard residue; d: D form. ξ: configuration not given here. ξPhe(βξ-Me) = CC(c1ccccc1)C(N)C(=O)O; GABA = NCCCC(=O)O
# What was measured:
# [1] = Primary qHTS for inhibitors of nuclear receptor binding SET domain protein 2 (NSD2) in an isogenic RCH-ACV NSD2 p.E1099K mutant (9B) (AID 1645876)
# [2] = Primary qHTS for inhibitors of nuclear receptor binding SET domain protein 2 (NSD2) in an RCH-ACV wild type WT cells (2C) (AID 1645877)
# Also: nearly all actives have a fitted effect of over 70% in size.
# Potency is read from the fitted curve at half-maximal effect.
Compound,Potency [1],Potency [2],outcome [1],outcome [2]
CC1CCC2(C)C(CC(O)C(O)C23CO3)C1(C)CCC1=CC(O)OC1=O (stereo not given),inactive,inactive,,
CC1CCC2(C(=O)OC3OC(CO)C(O)C(O)C3O)CCC3(C(=O)O)C(=CCC4C5(C)CCC(OC6OC(C)C(O)C(O)C6O)C(C)(C)C5CCC43C)C2C1C (stereo not given),inactive,inactive,,
CC(=O)OC(CSC1CCC(=O)OC(C)CCC(=O)C1)C(=O)O (stereo not given),inactive,inactive,,
CC(C)CC1NC(=O)C(C(C)c2ccccc2)NC(=O)C(C(C)C)NC(=O)C(C)NC(=O)CCCNC(=O)C(Cc2c[nH]c3ccccc23)NC(=O)C(C)NC1=O (stereo not drawn) (cyclo([GABA]AV[ξPhe(βξ-Me)]LAW); configuration not given here),inactive,inactive,,
CC1=CC(=O)CC(C)(C)C1(O)CCC(C)O (stereo not given),inactive,inactive,,
COC(=O)C12C(=O)C(C)=C(O)C1(C)C(C)=CC1C34CCC(OC3=O)C(C)(C)C4CCC12C (stereo not given),inactive,inactive,,
CCc1nc(C(N)=O)c(Nc2ccc(N3CCC(N4CCN(C)CC4)CC3)c(OC)c2)nc1NC1CCOCC1,1.13 µM (active) and 2.63 µM (active),1.13 µM (active) and 2.63 µM (active),,
C/C=C/C=C/C=C/C(=O)O[C@@H]1C=C(CO)C(O)(C(=O)O)[C@@]2(C)CCCC(C)(C)[C@H]12 (stereo not given in full),inactive,inactive,,
COc1c2c(c(C)c3c1C(=O)OC3)OC1(C)CC(O)C3(O)C(C)(C)OC(=O)CCC3(C)C1C2 (stereo not given),inactive,inactive,,
CC[C@H](/C=C/[C@@H](C)[C@H]1CC[C@H]2[C@@H]3CC=C4C[C@@H](O)CC[C@]4(C)[C@H]3CC[C@]12C)C(C)C,,,inactive [at 4.96 µM],inactive [at 4.96 µM]
